Results from PubChem BioAssay AID493192 (National Center for Advancing Translational Sciences (NCATS), 2011).
Results filed as inconclusive are left out. Where a call stands in place of a potency, no number is given. Active and inactive are the calls of the source. The call rests on the fitted dose curve; in most records, active means well fitted activation curve with a large enough effect; inconclusive means small, poorly fitted or top-dose-only effect; inactive means no such curve, though single readings can be large or run the other way.

Experiment: qHTS Assay for Identifying a Potential Treatment of Ataxia-Telangiectasia: Hit Validation;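 further: phospho-KAP1 level by AlphaLISA as a proxy for ATM-like kinase activity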
Details: Ataxia-telangiectasia cell-based hit validation qHTS, in ATM-null A-T patient fibroblasts; series mostly up to 76.9 µM
In short: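 hTERT-immortalized A-T patient fibroblasts (F2112) were dosed at up to 76.7 uM final for 60 min at 37C. After a further 30 min incubation, cells were lysed, and phospho-KAP1 was detected by AlphaLISA after 6 hr at 25C.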
Potency means the concentration at half of the fitted maximal effect.

## O=C(O)c1ccc(/C=C/c2nc3ccccc3c(=O)[nH]2)cc1
  Potency: inactive

## CC(=O)Nc1ccc(S(=O)(=O)NCC2(N3CCOCC3)CCCCC2)cc1
  Potency: inactive

## C[C@@H]1Cc2c(O)c(O)cc(O)c2C(=O)O1
  Potency: inactive

## COc1ccc(C2(C)CC(C)(C)Nc3ccccc32)cc1 (stereo unspecified)
  Potency: inactive

## C=Cc1c(C)c2cc3[nH]c(cc4nc(cc5nc(cc1[nH]2)C(C)=C5CCC(=O)O)C(CCC(=O)O)=C4C)c(C)c3C=C
  Potency: inactive

## Cc1ccccc1OCC(=O)Nc1cccc(C(=O)O)c1
  Potency: inactive

## NC(=O)c1cc2ccccc2o/c1=N/NC(=O)c1cccc(F)c1
  Potency: inactive

## O=C(OCCc1cc2ccccc2c(=O)o1)c1cccc(Br)c1
  Potency: inactive

## O=C(c1ccc(F)cc1)N1CCC(c2ccccc2)C1 (stereo unspecified)
  Potency: inactive

## CCCc1nn(C)c(C(=O)Nc2ccc(C(C)(C)C)cc2)c1Cl
  Potency: inactive

## CC(O)[C@H]1CNC(=O)C(=O)N1CC1(c2ccccc2)CC1 (stereo partly specified)
  Potency: inactive

## COc1ccc(-c2csc(-c3ccc(O)cc3)n2)cc1
  Potency: inactive

## COc1ccc(C(=O)/C=C/C(=O)N(CC(=O)NC2CCCCC2)Cc2ccccc2)c(O)c1
  Potency: 14.6 µM (active)

## O=C1C(Cl)=C(Nc2ccccc2)C(=O)c2ccccc21
  Potency: 16.4 µM (active)

## O=C(CCCn1nnnc1CN1CCOCC1)N1CCC(c2ccc(F)cc2)C1 (stereo unspecified)
  Potency: inactive

## Cc1ccc(C(C)C)c(OCCN2CCc3ccccc3C2)c1
  Potency: 32.8 µM (active)

## CSc1nc(SCC(=O)O)c2c3c(sc2n1)COC(C)(C)C3
  Potency: inactive

## COc1ccc2nc(NCCCNC(=O)c3cc(OC)c(OC)c(OC)c3)c(C#N)cc2c1
  Potency: inactive

## O=c1c2cc(Br)ccc2nc(-c2ccccc2)n1O
  Potency: inactive

## COc1ccc(N2CCN(C(=O)c3cc4cc(Cl)ccc4[nH]3)CC2)cc1
  Potency: inactive

## CSc1nc2ccccc2nc1N(C)S(=O)(=O)c1ccc(C)cc1
  Potency: 58.2 µM (active)

## O=C(c1nn2c(C(F)(F)F)cc(-c3ccc(F)cc3)nc2c1Cl)N1CCOCC1
  Potency: inactive

## CNC(=O)c1ccc(-c2cc3onc(-c4ccccc4)c3c(=O)n2C)cc1
  Potency: inactive

## COc1ccc(-c2cc(C(F)(F)F)c(C#N)c(SCC(=O)O)n2)cc1OC
  Potency: inactive

## COC1=C(N)C(=O)c2nc(-c3nc(C(=O)O)c(C)c(-c4ccc(OC)c(OC)c4O)c3N)ccc2C1=O
  Potency: inactive

## Cc1ccc2c(c1)sc(=NC(=O)C1CC1)n2C
  Potency: 18.4 µM (active)

## CC(C)(CO)NC(=O)c1ccc2c(c1)C(=O)c1ccccc1-2
  Potency: inactive

## CN(C)Cc1ccc(F)cc1Sc1cc(Cl)ccc1Cl
  Potency: inactive

## NC(=O)C1CCN(Cc2nc3cc(C(F)(F)F)ccc3c(=O)[nH]2)CC1
  Potency: inactive

## COc1cccc(C(=O)NOCc2ccc(C)cc2)c1OC
  Potency: inactive

## CCCc1ccc(S(=O)(=O)Nc2ccc(C)c(NS(C)(=O)=O)c2)cc1
  Potency: inactive

## CN(C)c1cc(Nc2ccc(O)cc2)c([N+](=O)[O-])c2nonc12
  Potency: inactive

## O=C(CNCc1cccs1)Nc1cc(S(=O)(=O)N2CCCC2)ccc1Cl
  Potency: inactive

## COc1cc(/C=C2\SC(=S)N(C(C(=O)O)c3ccccc3)C2=O)ccc1O (stereo unspecified)
  Potency: inactive

## CNC(=O)/C=C/c1cc(C(=O)c2ccc(Cl)cc2Cl)cn1C
  Potency: inactive

## O=C1NC(NS(=O)(=O)c2ccc(Cl)cc2)(C(F)(F)F)C(=O)N1CCc1ccccc1 (stereo unspecified)
  Potency: inactive

## CC1Cc2ccccc2N1C(=O)CSc1nnnn1-c1ccc2c(c1)OCCO2 (stereo unspecified)
  Potency: inactive

## COc1ccc2c(c1)c(N=NC(N)=S)c(O)n2CC(=O)c1ccccc1
  Potency: inactive

## COc1ccc(C2NC(=S)NC3=C2N2CCC3CC2)cc1 (stereo unspecified)
  Potency: 0.823 µM (active)

## CC1CCCC(C)N1C(=O)COC(=O)Cc1ccc(Cl)cc1 (stereo unspecified)
  Potency: inactive

## COc1ccc(OC)c(C2CC(c3ccccc3)=NN2C(=S)Nc2ccccc2)c1 (stereo unspecified)
  Potency: inactive

## Cn1cc(/C=N/NC(N)=S)c2ccccc21
  Potency: inactive

## COc1ccc(C2/C=C\CN(S(=O)(=O)c3ccc4ccccc4c3)CC(=O)N2Cc2ccc(F)cc2)cc1 (stereo unspecified)
  Potency: 29.2 µM (active)

## CC(C)(CN1CCN(c2ccccc2)CC1)NS(=O)(=O)c1ccccc1
  Potency: inactive

## CC(=O)Nc1ccc(NC2=CC(=O)c3ccccc3C2=O)cc1
  Potency: inactive

## CC(C)(C=O)C1=CC(=O)c2ccccc2C1=O
  Potency: 20.7 µM (active)

## O=C1C2C3C=CC(CC3)C2C(=O)N1c1cccc(Br)c1 (stereo unspecified)
  Potency: inactive

## COc1ccc(NCc2cc(=O)oc3cc(NC(C)=O)ccc23)cc1
  Potency: inactive

## COc1ccccc1C(=O)NC(=O)Nc1cccc(Cl)c1
  Potency: inactive

## O=C1NC(=Nc2ccccc2)CS1
  Potency: inactive

## CCn1nc(C)c(/C=N/NC(=O)Cn2cncn2)c1C
  Potency: inactive

## CCN(c1ccccc1)S(=O)(=O)c1ccc(Cl)c(C(=O)N(CC2CCCO2)C2CCS(=O)(=O)C2)c1 (stereo unspecified)
  Potency: inactive

## O=C1/C(=C/c2ccc(N3CCOCC3)o2)SC(=Nc2ccccc2)N1CCc1c[nH]c2ccccc12
  Potency: inactive

## Cc1cc(C)n2nc(C(=O)OCCOc3ccc(F)cc3)nc2n1
  Potency: 58.2 µM (active)

## C=CCSc1nc2ccccc2n1C(=O)/C=C/c1cc(OC)c(OC)c(OC)c1
  Potency: 26 µM (active)

## COc1cc(/C=C2\CCOC2=O)cc(OC)c1OC
  Potency: inactive

## CNC(=S)N(CCO)Cc1cc2cc3c(cc2[nH]c1=O)OCCO3
  Potency: inactive

## S=c1[nH]nc(COc2ccccc2)n1/N=C/c1ccccc1Cl
  Potency: inactive

## CCn1c2ccccc2c2c3ncc4cccn4c3ccc21
  Potency: 46.3 µM (active)

## CC(C)c1ccc(-c2cc(C(=O)N3CCOCC3)c3cc(Br)ccc3n2)cc1
  Potency: inactive

## Cc1cc2nc3ccc(=[N+](C)C)cc-3sc2cc1N
  Potency: inactive

## COc1ccc(/C=N/Nc2nc(=O)[nH]nc2C)cc1OC
  Potency: inactive

## CCC(=O)NC1=C(Cl)C(=O)C(NC(=O)CC)=C(Cl)C1=O
  Potency: inactive

## OC1(CC#CCN2CCCCC2)c2ccccc2-c2ccccc21
  Potency: inactive

## CC(NC(=O)COC(=O)/C=C/c1ccc(Cl)cc1)c1ccccc1 (stereo unspecified)
  Potency: inactive

## COc1ccc(NS(=O)(=O)c2ccc(N3CC(O)=C(c4ccccc4)C3=N)cc2)cc1
  Potency: inactive

## CN(C)C(=O)CN(C)S(=O)(=O)c1ccc(Cl)cc1
  Potency: inactive

## CCNC(=S)N(CCc1c(C)[nH]c2ccccc12)Cc1cccnc1
  Potency: inactive

## COc1ccc(Cl)cc1NC(=O)C[n+]1cccc(C)c1
  Potency: inactive

## COc1ccccc1N1CCN(C(=O)c2cc(=O)c3c(C)cc(C)cc3o2)CC1
  Potency: inactive

## Cc1ccc(C)c(-c2csc(Nc3ncccn3)n2)c1
  Potency: inactive

## CCOC(=O)c1cccc(N2C(=O)C3C4C=CC(CC4)C3C2=O)c1 (stereo unspecified)
  Potency: inactive

## CN(C)S(=O)(=O)c1ccc(NC(=O)c2ccc([N+](=O)[O-])cc2)cc1
  Potency: inactive

## O=C(Nc1cccc([N+](=O)[O-])c1)N1CCCc2ccccc21
  Potency: inactive

## CCOC(=O)N1CCC(NC(=O)C2CCN(S(=O)(=O)c3cccc4cccnc34)CC2)CC1
  Potency: inactive

## CCOC(=O)c1c(CSc2ccsc2)n(C)c2cc(Br)c(O)c(CN(C)C)c12
  Potency: 46.3 µM (active)

## COc1ccc(CNC(=O)COc2cccnc2[N+](=O)[O-])cc1OC
  Potency: inactive

## CCc1ccc(NC(=O)CNCc2ccc(OC)c(OC)c2)cc1
  Potency: inactive

## CCC(=O)c1ccc2c(c1)OCCO2
  Potency: inactive

## CCN1CCN(c2oc(COc3ccc(Cl)cc3)nc2C#N)CC1
  Potency: inactive

## Nc1ccc2ncccc2c1
  Potency: inactive

## Cn1c(=O)oc2cc(S(=O)(=O)N3CCc4ccccc43)ccc21
  Potency: inactive

## Cc1ccnc(NC(=O)c2ccccc2NC(=O)c2ccccc2)c1
  Potency: inactive

## c1ccc(CSc2nnc(-c3ccco3)n2Cc2ccco2)cc1
  Potency: inactive

## CCc1oc(C(=O)OC)cc1CSC(=N)N
  Potency: inactive

## CNC(=O)Cc1csc2ccc(C)cc12
  Potency: inactive

## CC(C)Nc1nc(Oc2ccc(=O)n(-c3ccccc3)n2)nc(N(C)C)n1
  Potency: inactive

## CCCN1CN(c2ccccc2)C(=S)N(c2ccccc2)C1
  Potency: inactive

## COc1ccc(NC(=O)C2CC2)cc1OC1CCCC1
  Potency: inactive

## COc1ccc(Oc2ncnc3c2oc2ccc(Br)cc23)cc1
  Potency: inactive

## COC(=O)Cn1ccc2cc(S(=O)(=O)N3CCCCC3)ccc21
  Potency: inactive

## COc1ccccc1[C@H]1C(c2cccc(Cl)c2)=NN(c2ccccc2)[C@@H]1CO
  Potency: inactive

## CCn1c(SCc2cccc(F)c2)nnc1-c1ccncc1
  Potency: inactive

## CCN1CCN(CC(=O)Nc2ccc(C(C)=O)cc2)CC1
  Potency: 26 µM (active)

## CC1CC(C)CN(S(=O)(=O)c2ccc(C(=O)NCCCn3ccnc3)cc2)C1 (stereo unspecified)
  Potency: inactive

## Cc1nnc(SCC(=O)NC(=O)Nc2ccc3c(c2)OCCO3)n1N
  Potency: inactive

## CNC(=O)c1ccc(-c2sc3nc(N4CCOCC4)c4c(c3c2N)CC(C)(C)OC4)o1
  Potency: 29.2 µM (active)

## CCC(C)NC(=O)c1cn(CCOC)c(=O)c2c1c1ccccc1n2C (stereo unspecified)
  Potency: inactive

## CC(=O)Nc1ccc(NC(=O)CSc2nnnn2-c2ccc(F)cc2)cc1
  Potency: inactive

## O=C(O)CCCN1C(=O)/C(=C/C=C/c2ccco2)SC1=S
  Potency: inactive

## COc1ccc(-n2c(C)cc(=O)[nH]c2=O)cc1
  Potency: inactive

## CCS(=O)(=O)N1Cc2ccccc2CC1C(=O)Nc1cccc(OC)c1 (stereo unspecified)
  Potency: inactive

## Cc1oc2ccc(OCc3ccc(Br)cc3)cc2c1C(=O)O
  Potency: inactive

## C/C(CCC1CC(C)OC1=O)=N\NC(N)=S (stereo unspecified)
  Potency: inactive

## CC(C)(C)C1CCC2(CC1)SCC(=O)N2c1ccccc1 (stereo unspecified)
  Potency: inactive

## CCN(CC)CCNC(=O)CCc1c(C)nc2c(c(C)nn2-c2ccc(C)cc2)c1C
  Potency: inactive

## CCn1nc(C)c(CNC(=O)c2cc(COc3ccc(F)cc3Cl)on2)c1C
  Potency: inactive

## COc1ccccc1Nc1nc(NCCCN(C)C)nc(N)c1[N+](=O)[O-]
  Potency: inactive

## O=C(O)c1ccc(C2Nc3ccccc3C(=O)N2Cc2ccccc2)cc1 (stereo unspecified)
  Potency: inactive

## CC(=O)/C(N=Nc1nc2c([nH]1)c(=O)n(C)c(=O)n2C)=C(\C)O
  Potency: inactive

## CC1=C/C(=C\C=C(C#N)C#N)N(C)c2ccccc21
  Potency: inactive
